From PubChem BioAssay (Tox21) come the findings set out here.

Inconclusive results are not listed. Unmarked numbers belong to inactive results. The source made the active and inactive calls. The call rests on the fitted dose curve.
On the % scale 0 is the no-effect control and ±100 the full control effect.

For the assay, the target named is Beta-2 adrenergic receptor (Homo sapiens) (UniProt P07550). Put plainly: Adrenergic beta2 receptor (ADRB2) small molecule agonists, cell-based qHTS assay (AID 1963593). To be noted: CHO-ADRB2 cells, cAMP HTRF, 30 min; series mostly up to 92.4 µM; activation: at the top concentration. The text has this: National Center for Advancing Translational Sciences [NCATS]
Beta-2 adrenergic receptor (Homo sapiens), sequence (P07550 whole entry, looked up): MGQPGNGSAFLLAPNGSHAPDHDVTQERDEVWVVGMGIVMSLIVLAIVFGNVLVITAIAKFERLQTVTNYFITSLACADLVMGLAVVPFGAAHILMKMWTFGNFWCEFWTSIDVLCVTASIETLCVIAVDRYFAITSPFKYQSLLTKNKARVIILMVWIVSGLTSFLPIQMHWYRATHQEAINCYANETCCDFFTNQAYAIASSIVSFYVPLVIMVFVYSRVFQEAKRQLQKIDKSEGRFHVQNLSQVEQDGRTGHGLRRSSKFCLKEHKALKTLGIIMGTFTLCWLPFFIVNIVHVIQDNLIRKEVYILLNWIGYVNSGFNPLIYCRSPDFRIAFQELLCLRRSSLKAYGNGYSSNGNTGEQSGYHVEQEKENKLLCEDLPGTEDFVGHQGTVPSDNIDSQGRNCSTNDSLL
Division of Preclinical Innovation [DPI]
U.S. Environmental Protection Agency [EPA]
National Institutes of Environmental Health Sciences [NIEHS]
National Toxicology Program [NTP]
U.S. Food and Drug Administration [FDA]
Beta adrenergic receptors (Beta-ARs) belong to the G-protein coupled receptor (GPCR) superfamily, includes three subtypes - beta1, beta2, and beta3. Beta1-AR is the predominant receptor subtype expressed in the heart, and beta2-AR is expressed in the kidney, lung, blood vessel and in the heart, and beta3 is found in the adipocytes. Beta1 and 2 ARs couple to Gs protein and elevate cyclic adenosine mono phosphate (cAMP), which activates protein kinase A and leads to the downstream signaling responsible for the physiological actions. Beta-AR agonists or antagonists are the most prescribed therapeutic agents for heart failure and asthma, and these were one of the first target receptors for the rational drug design. Tox21 10K compound library was screened using the cAMP-Gs dynamic assay (Cisbio Bioassays, Shelton, CT) to identify agonists/antagonists of the Gs-coupled human adrenergic, beta2 receptor (ADRB2) in the CHO-ADRB2 cell line (Codex BioSolutions, Inc. Gaithersburg, MD), which stably over-expresses ADRB2. The principle of cAMP-Gs dynamic assay is based on HTRF technology, which facilitates the fluorescence resonance energy transfer (FRET) between donor Europium cryptate and acceptor d2-labeled cAMP. The cAMP generated within cells competes with the red acceptor, d2-labled cAMP, for binding to the monoclonal anti-cAMP-cryptate (Europium donor). An increase in intracellular cAMP leads to the disruption of FRET signal, and the signal is inversely proportional to the cAMP concentration. Isoproterenol HCl (Sigma-Aldrich, St. Louis, MO) was used as a positive control in the screening.
Tox21 Assay Protocol Summary:
CHO-ADRB2 cells were dispensed at 1,000/well in 4uL assay medium into white/solid 1536-well plates (Greiner Bio-One North America Inc., Monroe, NC) using a Multidrop Combi dispenser (ThermoFisher Scientific, Waltham, MA). The assay plates were incubated at 37C and 5% CO2 for an overnight (18-20hr). Then positive control and test compounds dissolved in DMSO were transferred to the assay plates at 23nL using a Pintool station (Wako, San Diego, CA). Following the compound and positive control transfer, 1uL stimulation mix containing 100uM IBMX and 25uM Ro-20-1724 was added to each well of the assay plates using BioRAPTR Flying Reagent Dispenser (FRD, Beckman Coulter, Brea, CA). The assay plates were incubated at room temperature for 0.5hr. Then 2.5ul each d2-labled cAMP and anti-cAMP-cryptate solutions were added separately to each well of the assay plates using an FRD and the assay plates were incubated at room temperature for 1hr.
A general note: qHTS replaces the single test concentration by a dilution series.
For `O=C1CC2(CCCC2)CC(=O)N1CCCCN1CCN(c2ncccn2)CC1`, the “activation” value was -11.2%.
`C=CCCCCCCCCC(=O)OCCCC`: the “activation” value was -35.2%.
As for `O=S(=O)(O)CCS`, the Potency result was “inactive”.
Take `NC(=O)NS(=O)(=O)c1ccc(Cl)cc1`: the “activation” value is -15.9% [at 42.5 µM].
For the compound `C[C@@H](O)[C@H]1C(=O)N2C(C(=O)O)=C([C@H]3CCCO3)S[C@H]12`, the “activation” value is 10.8% [at 42.5 µM].
In the case of `OC1(c2ccc(Cl)cc2)CCNCC1`, the “activation” value is 8.71% [at 42.5 µM].
For the compound `CCc1c(Br)c(Br)c(Br)c(Br)c1Br`, the “activation” value was 5.15%.
Regarding `CCCCCCCCCCCCI`, the “activation” value was -27.7%.
For `C=CCn1cc[n+](C)c1`, the “activation” value is 0.624%.
As for `CCCOCCOCCOCCO`, the “activation” value was -1.67%.
`CS(=O)(=O)c1ccc(Cl)cc1`: the “activation” value is 2.21%.
For the compound `CCC(C)S` (stereo not given), the activation is 11% [at 3.27 µM].
With `CC(C)COC(=O)c1ccc(N)cc1`, the “activation” value is 5.08% [at 42.5 µM].
`CCCCCC=O`: the “activation” value is 16.2%.
Still for that read-out and setting: the value for `CCN(CC)CCNC(=O)c1ccc(NC(C)=O)cc1` was 20.2% [at 42.5 µM].
Still for that read-out and setting: then `CC(=O)OCC(=O)[C@@]1(O)CC[C@H]2[C@@H]3CCC4=CC(=O)C=C[C@]4(C)[C@H]3[C@@H](O)C[C@@]21C`, with -12.9% [at 42.5 µM]; and `CC(O)Cn1cnc2c1c(=O)n(C)c(=O)n2C` (stereo not given), with -14.7% [at 42.5 µM].
With `O=Cc1ccc(F)cc1`, the “activation” value was -34.2%.
The same measure, in the same setting: then `CCC(=O)O[C@H]1[C@H](O[C@@H]2[C@@H](C)[C@H](O[C@H]3C[C@@](C)(OC)[C@@H](O)[C@H](C)O3)[C@@H](C)C(=O)O[C@H](CC)[C@@](C)(O)[C@H](O)[C@@H](C)C(=O)[C@H](C)C[C@@]2(C)O)O[C@H](C)C[C@@H]1N(C)C`, with 5.02% [at 42.5 µM]; and `Cc1cc(C)cc(O)c1`, with 17.2%.
Take `NC(=O)Nc1ccc(Cl)cc1`: the “activation” value is 0.641%.
With `Cc1ccc(C(C)C)cc1O`, the “activation” value is -10.2%.
Consider `COc1cccc(OC)c1C(=O)O`, for which the “activation” value was -31.9%.
For the compound `CC(C)(CO)[C@@H](O)C(=O)NCCC(=O)O`, the “activation” value was 13.6%.
`Cc1c(C(=O)c2c[nH]n(C)c2=O)ccc(S(C)(=O)=O)c1C1=NOCC1`: the “activation” value is -17.2% [at 42.5 µM].
`CCN(CC)c1ccc(C=O)c(O)c1`: the “activation” value was -34.9%.
With `CC(C)(O)C(=O)O`, the “activation” value is 27.4%.
On the same count and under the same terms, the value for `CC(=O)O[C@@H]1CC2C3CCc4cc(OC(=O)c5ccccc5)ccc4C3CCC2(C)[C@H]1OC(C)=O` (stereo not given in full) was 4.49% [at 42.5 µM].
On to `OC[C@H]1O[C@@H]2O[C@H]3[C@H](O)[C@@H](O)[C@@H](O[C@H]4[C@H](O)[C@@H](O)[C@@H](O[C@H]5[C@H](O)[C@@H](O)[C@@H](O[C@H]6[C@H](O)[C@@H](O)[C@@H](O[C@H]7[C@H](O)[C@@H](O)[C@@H](O[C@H]8[C@H](O)[C@@H](O)[C@@H](O[C@H]1[C@H](O)[C@H]2O)O[C@@H]8CO)O[C@@H]7CO)O[C@@H]6CO)O[C@@H]5CO)O[C@@H]4CO)O[C@@H]3CO`, for which the Potency result is “inactive”.
Turning to `CC/C=C\CC1=C(C)CCC1=O`, the “activation” value was 1.67%.
Consider `CN=C(NC#N)NCCSCc1nc[nH]c1C`, for which the “activation” value is 2.48%.
Still for that read-out and setting: the value for `NC(=S)N/N=C/c1cccnc1` was -11.7% [at 42.5 µM].
Same read-out and setting: then `O=c1cc(CO)occ1O`, with 13.8% [at 42.5 µM].
In the case of `COC(=O)c1cc(Cl)ccc1OC`, the “activation” value was -33.4% [at 42.5 µM].
For `FC(F)(F)C(Cl)Br` (stereo not given), the Potency result is “inactive”.
On to `CC1(C)[C@H]2CC[C@]1(C)[C@H](O)C2`, for which the “activation” value was 1.23%.
Consider `NC[C@H]1O[C@H](O[C@H]2[C@H](O)[C@@H](O[C@H]3O[C@H](CO)[C@@H](O)[C@H](N)[C@H]3O)[C@H](N)C[C@@H]2N)[C@H](N)[C@@H](O)[C@@H]1O`, for which the activation was 1.3% [at 19 µM].
With `CC(C)(C)OC=O`, the “activation” value is -21%.
For the compound `CC1CC(OC(=O)c2ccccc2O)CC(C)(C)C1` (stereo not given), the Potency entry was “inactive”.
Turning to `CNC(=O)Nc1ccc(Cl)c(Cl)c1`, the “activation” value was -6.91%.
